# Laboratory results: paper PMC7862700, “An all-to-all approach to the identification of sequence-specific readers for epigenetic DNA modifications on cytosine”
# Experiments:
# Assay in all cases: DAPPL (digital affinity profiling via proximity ligation, sequencing); 10 mM Tris-HCl pH 7.5, 50 mM NaCl, 1 mM DTT, 4% glycerol, room temperature, 30 min; GST-TFs on glutathione beads, 16-mer random dsDNA library, 0.1% formaldehyde crosslink after washing; high values mean tight binding
# FLI1 = target: T1, FLI1 (Homo sapiens, UniProt Q01543 1-452); conditions: protein: recombinant; tags: N-terminal GST; dsDNA, one strand shown
# T1 sequence: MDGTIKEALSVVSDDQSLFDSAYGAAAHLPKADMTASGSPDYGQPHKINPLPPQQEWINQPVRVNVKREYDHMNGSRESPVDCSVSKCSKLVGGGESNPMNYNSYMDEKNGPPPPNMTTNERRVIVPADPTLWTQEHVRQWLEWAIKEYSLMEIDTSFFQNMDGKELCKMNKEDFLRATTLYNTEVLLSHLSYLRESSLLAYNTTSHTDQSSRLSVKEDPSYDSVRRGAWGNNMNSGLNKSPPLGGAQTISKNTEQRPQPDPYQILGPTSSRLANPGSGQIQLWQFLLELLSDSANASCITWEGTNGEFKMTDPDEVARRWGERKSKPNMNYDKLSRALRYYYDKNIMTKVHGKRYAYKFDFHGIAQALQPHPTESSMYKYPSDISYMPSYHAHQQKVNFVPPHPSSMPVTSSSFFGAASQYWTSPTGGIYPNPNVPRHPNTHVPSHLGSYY
# Procedure, shortened: (§1)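 A tag-only sample was pooled with DNA-barcoded human transcription factors that had been expressed in yeast as GST fusions and captured on glutathione beads. The pools were incubated for 30 min at room temperature with 200 nmole of a random double-stranded 16-mer DNA library in Tris/NaCl/DTT/glycerol buffer, then washed, crosslinked with 0.1% formaldehyde, proximity-ligated (BsaI/T4 ligase, 1 h, 37 °C), PCR-amplified and sequenced on an Illumina NextSeq500. Binding signal is each hexamer's read frequency for a factor divided by its frequency for the tag-only sample.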
# ELK1 = target: T2, ELK1 (Homo sapiens, UniProt P19419 1-428); conditions: protein: recombinant; tags: N-terminal GST; dsDNA, one strand shown
# T2 sequence: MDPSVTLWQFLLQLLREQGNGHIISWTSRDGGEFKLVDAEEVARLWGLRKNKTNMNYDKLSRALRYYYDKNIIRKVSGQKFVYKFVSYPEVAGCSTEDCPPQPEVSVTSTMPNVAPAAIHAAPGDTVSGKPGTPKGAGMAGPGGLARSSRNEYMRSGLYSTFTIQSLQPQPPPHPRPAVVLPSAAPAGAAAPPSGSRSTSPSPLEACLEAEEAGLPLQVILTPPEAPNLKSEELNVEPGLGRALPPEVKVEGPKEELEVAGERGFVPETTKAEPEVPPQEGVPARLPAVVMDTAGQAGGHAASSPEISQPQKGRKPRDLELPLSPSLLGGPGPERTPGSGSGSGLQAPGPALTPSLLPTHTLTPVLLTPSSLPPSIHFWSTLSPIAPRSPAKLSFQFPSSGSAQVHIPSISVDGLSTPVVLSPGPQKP
# Procedure, shortened: as §1
# GABPA = target: T3, GABPA (Homo sapiens, UniProt Q06546 1-454); conditions: protein: recombinant; tags: N-terminal GST; dsDNA, one strand shown
# T3 sequence: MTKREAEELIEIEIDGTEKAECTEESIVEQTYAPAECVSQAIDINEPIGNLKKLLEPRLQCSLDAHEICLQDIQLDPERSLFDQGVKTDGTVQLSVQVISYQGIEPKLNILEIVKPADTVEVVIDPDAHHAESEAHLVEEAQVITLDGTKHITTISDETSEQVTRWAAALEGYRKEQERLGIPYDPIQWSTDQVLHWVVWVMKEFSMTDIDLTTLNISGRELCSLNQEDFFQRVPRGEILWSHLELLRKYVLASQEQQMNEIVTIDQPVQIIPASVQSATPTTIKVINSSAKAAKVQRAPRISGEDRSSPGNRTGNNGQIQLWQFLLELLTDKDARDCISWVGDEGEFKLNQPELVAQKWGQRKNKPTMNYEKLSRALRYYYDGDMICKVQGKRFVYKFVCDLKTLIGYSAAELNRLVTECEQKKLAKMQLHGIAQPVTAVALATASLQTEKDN
# Procedure, shortened: as §1
# ERG = target: T4, ERG (Homo sapiens, UniProt P11308 1-479); conditions: protein: recombinant; tags: N-terminal GST; dsDNA, one strand shown
# T4 sequence: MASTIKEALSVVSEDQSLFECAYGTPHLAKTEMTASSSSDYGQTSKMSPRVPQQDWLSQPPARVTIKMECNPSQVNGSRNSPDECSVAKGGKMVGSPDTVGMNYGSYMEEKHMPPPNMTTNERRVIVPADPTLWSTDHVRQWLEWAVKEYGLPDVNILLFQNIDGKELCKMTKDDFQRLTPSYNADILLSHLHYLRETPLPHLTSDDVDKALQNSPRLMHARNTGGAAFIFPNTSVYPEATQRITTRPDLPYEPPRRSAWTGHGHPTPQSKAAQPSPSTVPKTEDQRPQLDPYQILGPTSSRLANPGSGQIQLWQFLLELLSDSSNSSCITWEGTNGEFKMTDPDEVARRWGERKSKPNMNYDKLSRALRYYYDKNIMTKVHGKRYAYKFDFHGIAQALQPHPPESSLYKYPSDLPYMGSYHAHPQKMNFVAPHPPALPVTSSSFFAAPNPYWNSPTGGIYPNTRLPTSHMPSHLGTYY
# Procedure, shortened: as §1
# ELF1 = ELF1 (Homo sapiens, UniProt P32519 1-619); conditions: protein: recombinant; tags: N-terminal GST; dsDNA, one strand shown
# Procedure, shortened: as §1
# EHF = target: T5, EHF (Homo sapiens, UniProt Q9NZC4 1-300); conditions: protein: recombinant; tags: N-terminal GST; dsDNA, one strand shown
# T5 sequence: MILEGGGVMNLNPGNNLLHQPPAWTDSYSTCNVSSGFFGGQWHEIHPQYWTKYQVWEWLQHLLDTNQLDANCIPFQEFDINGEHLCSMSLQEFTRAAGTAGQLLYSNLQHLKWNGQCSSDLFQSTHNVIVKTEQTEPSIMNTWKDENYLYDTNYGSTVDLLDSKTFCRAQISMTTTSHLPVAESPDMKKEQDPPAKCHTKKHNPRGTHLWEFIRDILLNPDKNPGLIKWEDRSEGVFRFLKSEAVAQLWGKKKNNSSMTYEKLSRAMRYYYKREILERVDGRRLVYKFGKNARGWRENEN
# Procedure, shortened: as §1
# SPI1 = SPI1 (Homo sapiens, UniProt P17947 1-270); conditions: protein: recombinant; tags: N-terminal GST; dsDNA, one strand shown
# Procedure, shortened: as §1
# SPIB = SPIB (Homo sapiens, UniProt Q01892 1-262); conditions: protein: recombinant; tags: N-terminal GST; dsDNA, one strand shown
# Procedure, shortened: as §1
# ELK3 = target: T6, ELK3 (Homo sapiens, UniProt P41970 1-407); conditions: protein: recombinant; tags: N-terminal GST; dsDNA, one strand shown
# T6 sequence: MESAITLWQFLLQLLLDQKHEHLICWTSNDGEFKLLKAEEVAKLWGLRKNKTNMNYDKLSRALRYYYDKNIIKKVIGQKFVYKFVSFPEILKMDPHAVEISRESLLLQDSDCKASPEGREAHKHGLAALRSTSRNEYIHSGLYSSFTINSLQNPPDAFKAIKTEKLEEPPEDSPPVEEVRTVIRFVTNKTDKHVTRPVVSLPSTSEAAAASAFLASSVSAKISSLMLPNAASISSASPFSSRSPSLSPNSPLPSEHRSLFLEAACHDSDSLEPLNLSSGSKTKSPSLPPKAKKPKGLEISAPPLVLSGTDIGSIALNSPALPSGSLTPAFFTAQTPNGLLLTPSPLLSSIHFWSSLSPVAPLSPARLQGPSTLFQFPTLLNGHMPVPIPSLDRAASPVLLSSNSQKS
# Procedure, shortened: as §1
# FEV = target: T7, FEV (Homo sapiens, UniProt Q99581 1-238); conditions: protein: recombinant; tags: N-terminal GST; dsDNA, one strand shown
# T7 sequence: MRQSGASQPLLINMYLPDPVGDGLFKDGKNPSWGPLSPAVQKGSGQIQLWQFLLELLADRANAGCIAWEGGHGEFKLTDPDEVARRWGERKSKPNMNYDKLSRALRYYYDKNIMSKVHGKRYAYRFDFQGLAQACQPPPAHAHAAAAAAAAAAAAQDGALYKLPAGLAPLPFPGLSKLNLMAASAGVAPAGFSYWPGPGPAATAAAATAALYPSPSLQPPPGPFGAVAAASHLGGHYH
# Procedure, shortened: as §1
# ETV5 = ETV5 (Homo sapiens, UniProt P41161 1-510); conditions: protein: recombinant; tags: N-terminal GST; dsDNA, one strand shown
# Procedure, shortened: as §1
# HSF1 = HSF1 (Homo sapiens, UniProt Q00613 1-529); conditions: protein: recombinant; tags: N-terminal GST; chain copies: 3; dsDNA, one strand shown
# Procedure, shortened: as §1
# SPIC = target: T8, SPIC (Homo sapiens, UniProt Q8N5J4 1-248); conditions: protein: recombinant; tags: N-terminal GST; dsDNA, one strand shown
# T8 sequence: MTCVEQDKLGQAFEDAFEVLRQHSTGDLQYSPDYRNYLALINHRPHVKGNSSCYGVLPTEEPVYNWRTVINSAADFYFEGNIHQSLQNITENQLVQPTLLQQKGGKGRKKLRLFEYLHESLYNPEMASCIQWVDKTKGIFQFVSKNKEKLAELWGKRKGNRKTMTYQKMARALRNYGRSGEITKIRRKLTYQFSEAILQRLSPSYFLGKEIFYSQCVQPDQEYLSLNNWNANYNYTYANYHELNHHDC
# Procedure, shortened: as §1
# ELF4 = ELF4 (Homo sapiens, UniProt Q99607 1-663); conditions: protein: recombinant; tags: N-terminal GST; dsDNA, one strand shown
# Procedure, shortened: as §1
# ELK4 = target: T9, ELK4 (Homo sapiens, UniProt P28324-2 1-405); conditions: protein: recombinant; tags: N-terminal GST; dsDNA, one strand shown
# T9 sequence: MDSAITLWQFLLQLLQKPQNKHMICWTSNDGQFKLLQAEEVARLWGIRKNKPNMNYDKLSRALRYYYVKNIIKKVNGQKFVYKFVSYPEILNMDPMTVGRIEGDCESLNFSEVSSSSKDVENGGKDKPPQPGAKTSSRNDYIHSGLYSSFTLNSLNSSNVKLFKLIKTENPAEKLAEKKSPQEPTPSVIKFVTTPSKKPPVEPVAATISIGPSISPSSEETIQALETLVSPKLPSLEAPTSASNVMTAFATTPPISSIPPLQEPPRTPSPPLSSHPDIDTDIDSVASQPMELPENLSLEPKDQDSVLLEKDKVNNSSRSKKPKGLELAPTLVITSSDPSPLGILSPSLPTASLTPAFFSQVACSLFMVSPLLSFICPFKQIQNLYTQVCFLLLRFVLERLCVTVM
# Procedure, shortened: as §1
# ETV2 = target: T10, ETV2 (Homo sapiens, UniProt O00321 1-342); conditions: protein: recombinant; tags: N-terminal GST; dsDNA, one strand shown
# T10 sequence: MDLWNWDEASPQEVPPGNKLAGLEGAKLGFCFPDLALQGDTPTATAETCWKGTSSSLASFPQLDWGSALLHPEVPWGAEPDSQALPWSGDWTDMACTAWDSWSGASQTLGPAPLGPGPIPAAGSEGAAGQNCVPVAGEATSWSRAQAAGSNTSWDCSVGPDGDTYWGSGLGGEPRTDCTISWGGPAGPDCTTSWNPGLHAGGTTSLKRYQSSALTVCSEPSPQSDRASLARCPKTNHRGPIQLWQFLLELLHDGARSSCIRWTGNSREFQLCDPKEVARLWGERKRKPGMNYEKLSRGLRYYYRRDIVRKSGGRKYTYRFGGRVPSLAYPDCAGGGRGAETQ
# Procedure, shortened: as §1
# ELF3 = target: T11, ELF3 (Homo sapiens, UniProt P78545 1-371); conditions: protein: recombinant; tags: N-terminal GST; dsDNA, one strand shown
# T11 sequence: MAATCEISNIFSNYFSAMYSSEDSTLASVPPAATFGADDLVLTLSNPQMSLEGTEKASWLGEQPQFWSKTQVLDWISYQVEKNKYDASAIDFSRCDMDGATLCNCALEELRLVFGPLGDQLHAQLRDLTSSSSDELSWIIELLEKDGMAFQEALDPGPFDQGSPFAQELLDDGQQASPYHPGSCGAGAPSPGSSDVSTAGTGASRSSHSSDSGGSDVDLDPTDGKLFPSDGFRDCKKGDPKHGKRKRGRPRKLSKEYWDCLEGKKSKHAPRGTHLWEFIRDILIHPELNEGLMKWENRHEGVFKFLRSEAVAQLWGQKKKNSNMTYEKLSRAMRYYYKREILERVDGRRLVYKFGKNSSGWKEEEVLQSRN
# Procedure, shortened: as §1
# ETV1 = ETV1 (Homo sapiens, UniProt P50549 1-477); conditions: protein: recombinant; tags: N-terminal GST; dsDNA, one strand shown
# Procedure, shortened: as §1
# ELF1, sequence (P32519 whole entry): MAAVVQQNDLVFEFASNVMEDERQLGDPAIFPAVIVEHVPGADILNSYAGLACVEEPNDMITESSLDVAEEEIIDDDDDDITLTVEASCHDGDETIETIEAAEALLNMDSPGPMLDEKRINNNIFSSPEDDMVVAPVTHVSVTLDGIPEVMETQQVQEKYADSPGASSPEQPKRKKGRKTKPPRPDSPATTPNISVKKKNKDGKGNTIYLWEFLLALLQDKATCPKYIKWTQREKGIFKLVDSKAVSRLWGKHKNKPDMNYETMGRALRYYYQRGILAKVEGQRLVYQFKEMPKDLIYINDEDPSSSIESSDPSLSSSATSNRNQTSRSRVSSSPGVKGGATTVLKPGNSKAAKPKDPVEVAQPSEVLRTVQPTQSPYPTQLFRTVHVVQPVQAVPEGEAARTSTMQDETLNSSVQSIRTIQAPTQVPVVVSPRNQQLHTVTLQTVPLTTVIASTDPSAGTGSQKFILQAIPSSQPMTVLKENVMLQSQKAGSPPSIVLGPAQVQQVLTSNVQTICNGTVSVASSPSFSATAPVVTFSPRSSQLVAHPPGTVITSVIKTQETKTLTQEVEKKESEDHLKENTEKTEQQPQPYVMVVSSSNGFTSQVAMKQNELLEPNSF
# HSF1, sequence (Q00613 whole entry): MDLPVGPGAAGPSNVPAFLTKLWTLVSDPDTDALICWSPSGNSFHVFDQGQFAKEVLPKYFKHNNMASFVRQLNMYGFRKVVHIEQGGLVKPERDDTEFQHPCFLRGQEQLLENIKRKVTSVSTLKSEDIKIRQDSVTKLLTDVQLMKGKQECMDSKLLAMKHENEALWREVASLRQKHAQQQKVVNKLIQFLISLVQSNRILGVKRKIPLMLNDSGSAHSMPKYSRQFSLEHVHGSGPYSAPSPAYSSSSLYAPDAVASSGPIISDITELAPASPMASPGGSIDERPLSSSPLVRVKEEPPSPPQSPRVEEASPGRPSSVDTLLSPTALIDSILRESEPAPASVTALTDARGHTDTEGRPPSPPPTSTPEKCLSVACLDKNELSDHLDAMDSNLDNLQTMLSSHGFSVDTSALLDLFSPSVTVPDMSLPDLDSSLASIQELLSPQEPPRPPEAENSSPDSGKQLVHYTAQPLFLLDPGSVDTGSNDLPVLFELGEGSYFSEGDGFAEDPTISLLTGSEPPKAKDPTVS
# ELF4, sequence (Q99607 whole entry): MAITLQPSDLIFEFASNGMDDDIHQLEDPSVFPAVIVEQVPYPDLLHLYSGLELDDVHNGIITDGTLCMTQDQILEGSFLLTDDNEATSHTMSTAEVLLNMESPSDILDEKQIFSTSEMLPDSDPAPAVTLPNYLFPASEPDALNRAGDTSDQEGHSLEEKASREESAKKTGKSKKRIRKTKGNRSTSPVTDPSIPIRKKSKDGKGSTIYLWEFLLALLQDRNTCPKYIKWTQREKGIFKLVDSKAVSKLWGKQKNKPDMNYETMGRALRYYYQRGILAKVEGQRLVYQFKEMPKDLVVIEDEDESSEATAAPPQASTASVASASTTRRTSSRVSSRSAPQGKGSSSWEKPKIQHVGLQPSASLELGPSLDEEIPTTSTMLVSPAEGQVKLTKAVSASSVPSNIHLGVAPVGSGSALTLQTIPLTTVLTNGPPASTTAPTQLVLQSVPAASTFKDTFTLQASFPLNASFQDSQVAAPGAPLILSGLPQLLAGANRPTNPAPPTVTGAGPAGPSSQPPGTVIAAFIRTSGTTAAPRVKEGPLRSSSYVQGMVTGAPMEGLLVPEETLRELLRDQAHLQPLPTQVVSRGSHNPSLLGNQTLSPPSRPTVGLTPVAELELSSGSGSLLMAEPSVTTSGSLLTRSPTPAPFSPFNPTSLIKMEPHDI
# ETV5, sequence (P41161 whole entry): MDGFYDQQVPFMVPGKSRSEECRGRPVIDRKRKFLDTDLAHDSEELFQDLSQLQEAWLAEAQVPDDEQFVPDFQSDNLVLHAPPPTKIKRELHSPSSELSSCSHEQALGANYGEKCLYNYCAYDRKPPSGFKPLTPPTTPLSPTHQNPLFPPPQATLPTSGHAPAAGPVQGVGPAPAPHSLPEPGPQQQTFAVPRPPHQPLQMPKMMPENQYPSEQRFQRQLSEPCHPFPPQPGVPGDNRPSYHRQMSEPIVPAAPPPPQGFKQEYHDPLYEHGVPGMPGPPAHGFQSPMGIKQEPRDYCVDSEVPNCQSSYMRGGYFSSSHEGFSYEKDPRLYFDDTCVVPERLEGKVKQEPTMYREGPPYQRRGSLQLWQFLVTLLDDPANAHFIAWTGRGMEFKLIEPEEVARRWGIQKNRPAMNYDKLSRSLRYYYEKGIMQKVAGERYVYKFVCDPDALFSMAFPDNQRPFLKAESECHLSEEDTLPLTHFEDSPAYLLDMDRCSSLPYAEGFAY
# ETV1, sequence (P50549 whole entry): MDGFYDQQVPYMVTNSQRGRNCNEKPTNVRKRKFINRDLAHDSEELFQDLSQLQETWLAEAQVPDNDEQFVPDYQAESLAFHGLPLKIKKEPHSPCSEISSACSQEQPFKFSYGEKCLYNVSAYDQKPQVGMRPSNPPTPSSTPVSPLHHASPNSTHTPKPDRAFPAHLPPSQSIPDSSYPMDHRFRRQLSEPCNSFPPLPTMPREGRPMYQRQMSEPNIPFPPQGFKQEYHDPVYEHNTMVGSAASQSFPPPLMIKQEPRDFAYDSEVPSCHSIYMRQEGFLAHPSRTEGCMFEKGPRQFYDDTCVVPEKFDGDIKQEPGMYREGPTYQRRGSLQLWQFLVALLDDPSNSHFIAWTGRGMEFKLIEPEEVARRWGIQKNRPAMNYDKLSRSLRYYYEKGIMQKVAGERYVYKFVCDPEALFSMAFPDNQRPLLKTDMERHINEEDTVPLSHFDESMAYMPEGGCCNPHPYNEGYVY
# SPIB, sequence (Q01892 whole entry): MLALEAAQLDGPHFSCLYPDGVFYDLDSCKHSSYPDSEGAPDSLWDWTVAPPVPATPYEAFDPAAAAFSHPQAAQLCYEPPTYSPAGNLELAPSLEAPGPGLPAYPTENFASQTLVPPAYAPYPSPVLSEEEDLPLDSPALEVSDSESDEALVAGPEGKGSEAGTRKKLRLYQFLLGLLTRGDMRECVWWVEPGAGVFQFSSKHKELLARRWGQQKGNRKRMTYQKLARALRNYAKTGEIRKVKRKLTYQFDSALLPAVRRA
sequence,measurement,setting,value
ACCATC,binding signal,FLI1,"1.18 fold enrichment (6-mer frequency, TF over GST control)"
same,binding signal,ELK1,"1.14 fold enrichment (6-mer frequency, TF over GST control)"
same,binding signal,GABPA,"1.19 fold enrichment (6-mer frequency, TF over GST control)"
same,binding signal,ERG,"1.1 fold enrichment (6-mer frequency, TF over GST control)"
same,binding signal,ELF1,"1.21 fold enrichment (6-mer frequency, TF over GST control)"
same,binding signal,EHF,"1.12 fold enrichment (6-mer frequency, TF over GST control)"
same,binding signal,SPI1,"1.15 fold enrichment (6-mer frequency, TF over GST control)"
same,binding signal,SPIB,"1.07 fold enrichment (6-mer frequency, TF over GST control)"
same,binding signal,ELK3,"1.24 fold enrichment (6-mer frequency, TF over GST control)"
same,binding signal,FEV,"1.13 fold enrichment (6-mer frequency, TF over GST control)"
same,binding signal,ETV5,"1.11 fold enrichment (6-mer frequency, TF over GST control)"
same,binding signal,HSF1,"1.14 fold enrichment (6-mer frequency, TF over GST control)"
same,binding signal,SPIC,"1.02 fold enrichment (6-mer frequency, TF over GST control)"
same,binding signal,ELF4,"1.12 fold enrichment (6-mer frequency, TF over GST control)"
same,binding signal,ELK4,"1.13 fold enrichment (6-mer frequency, TF over GST control)"
same,binding signal,ETV2,"1.06 fold enrichment (6-mer frequency, TF over GST control)"
same,binding signal,ELF3,"1.19 fold enrichment (6-mer frequency, TF over GST control)"
same,binding signal,ETV1,"1.03 fold enrichment (6-mer frequency, TF over GST control)"
